Consider six compounds from PubChem BioAssay (NCI).

Several values for one entry are separate records, joined by “and”; a condition that tells them apart may be missing. Equal values may be shown once. Compounds without any hit were thinned out: in the full panel of roughly 83,000, 20% have a hit.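 Treatment: one concentration, 48 hours, 96-well format. Scoring: percent growth, with anything below 10 considered active.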 Activity calls are given as the source filed them.

Among the test systems are HCT-15 colon; HT29 colon; SNB-75 CNS; SNB-19 CNS; U251 CNS; PC-3 prostate; SK-MEL-5 melanoma; UACC-62 melanoma; LOX IMVI melanoma; SK-MEL-28 melanoma; SK-MEL-2 melanoma; EKVX NSCLC; SN12C renal; UO-31 renal; TK-10 renal; ACHN renal; CAKI-1 renal; A498 renal; CCRF-CEM leukemia; MOLT-4 leukemia.
What all share (assay): NCI-60 one-dose screen, 48 h (100 = growth as untreated, 0 = no growth, -100 = all killed)
Common to all, as to details: 10 µM unless noted

As for `CC1=CC(=O)C=CC1=Nc1ccc(N(C)C)cc1`, the growth is 96.8% (inactive) and 32.4% (inactive) in the assay with HCT-15 colon; 105% (inactive) and 45.1% (inactive) in the assay with HT29 colon; 123% (inactive) and 76.4% (inactive) in the assay with SNB-75 CNS; 97.1% (inactive) and 73.4% (inactive) in the assay on SNB-19 CNS; 21.2% (inactive) in the assay on U251 CNS; 56% (inactive) and 12.1% (inactive) with PC-3 prostate. The growth in the assay on SK-MEL-5 melanoma is 89.4% (inactive) and 17.6% (inactive); with UACC-62 melanoma, 88.1% (inactive) and 18.2% (inactive); with LOX IMVI melanoma, 83.4% (inactive); with SK-MEL-28 melanoma it was 96.8% (inactive) and 74.7% (inactive); in the assay on SK-MEL-2 melanoma it was 44.6% (inactive); in the assay with EKVX NSCLC, -44.9% (active). Moreover, the growth with SN12C renal was 90.6% (inactive) and 46.4% (inactive); in the assay on UO-31 renal, 65.6% (inactive) and 50.7% (inactive); in the assay with TK-10 renal, 126% (inactive) and 115% (inactive); in the assay with ACHN renal, 96.6% (inactive) and 55.3% (inactive); in the assay on CAKI-1 renal, 87.1% (inactive) and 67.3% (inactive); in the assay with A498 renal it was 92.7% (inactive) and 121% (inactive). In addition, the growth in the assay on CCRF-CEM leukemia is -28.7% (active); in the assay on MOLT-4 leukemia, 50.4% (inactive) and 12% (inactive).

On to `O=[N+]([O-])c1cccc2ccc(N/N=C/c3ccccc3O)nc12`, for which the growth in the assay with HCT-15 colon was 93.6% (inactive) and 98% (inactive); in the assay on HT29 colon, 93.3% (inactive) and 106% (inactive); with SNB-75 CNS it was 67.8% (inactive) and 87.9% (inactive); in the assay with SNB-19 CNS it was 99.3% (inactive) and 108% (inactive); in the assay with U251 CNS, 93.7% (inactive) and 98.6% (inactive); with PC-3 prostate, 76.1% (inactive) and 84.4% (inactive). For the same compound, the growth in the assay with SK-MEL-5 melanoma is 88% (inactive) and 90.9% (inactive); in the assay on UACC-62 melanoma, 85.5% (inactive) and 94.6% (inactive); in the assay with LOX IMVI melanoma, 83.6% (inactive) and 91.4% (inactive); with SK-MEL-28 melanoma, 134% (inactive) and 109% (inactive); in the assay with SK-MEL-2 melanoma, 149% (inactive) and 75% (inactive); in the assay on EKVX NSCLC, 78.8% (inactive) and 82.1% (inactive). The growth in the assay with SN12C renal is 96.4% (inactive) and 98.5% (inactive); with UO-31 renal it was 26.6% (inactive) and 64.3% (inactive); in the assay with TK-10 renal it was 150% (inactive) and 120% (inactive); with ACHN renal it was 68.4% (inactive) and 103% (inactive); in the assay on CAKI-1 renal, 80.3% (inactive); with A498 renal, 92.8% (inactive) and 95% (inactive). Also, the growth in the assay on CCRF-CEM leukemia is 3.42% (active) and 86.9% (inactive); in the assay with MOLT-4 leukemia, 16.6% (inactive) and 57% (inactive).

On to `N=C(N)N1CCc2ccccc2C1`, for which the growth is 109% (inactive) and 103% (inactive) in the assay on HCT-15 colon; 102% (inactive) and 105% (inactive) with HT29 colon; 98% (inactive) and 109% (inactive) with SNB-75 CNS; 99.9% (inactive) and 103% (inactive) with SNB-19 CNS; 89.2% (inactive) and 98.4% (inactive) with U251 CNS; 89.3% (inactive) and 128% (inactive) in the assay on PC-3 prostate. For the same compound, the growth is 102% (inactive) and 111% (inactive) in the assay on SK-MEL-5 melanoma; 99.3% (inactive) and 99% (inactive) in the assay on UACC-62 melanoma; 84.3% (inactive) and 113% (inactive) in the assay on LOX IMVI melanoma; 109% (inactive) in the assay with SK-MEL-28 melanoma; 128% (inactive) in the assay on SK-MEL-2 melanoma; 66% (inactive) and 97% (inactive) in the assay with EKVX NSCLC. In addition, the growth is 90.8% (inactive) and 99.6% (inactive) in the assay with SN12C renal; 82.8% (inactive) and 86.8% (inactive) in the assay on UO-31 renal; 106% (inactive) and 110% (inactive) with TK-10 renal; 101% (inactive) with ACHN renal; 74.5% (inactive) and 101% (inactive) in the assay with CAKI-1 renal; 58.3% (inactive) in the assay with A498 renal. Moreover, the growth with CCRF-CEM leukemia was 91.9% (inactive); in the assay on MOLT-4 leukemia, 88.3% (inactive) and 106% (inactive).

On to `O=C(OCc1ccccc1)c1ccccc1`, for which the growth in the assay on HCT-15 colon is 114% (inactive) and 103% (inactive); in the assay with HT29 colon, 114% (inactive) and 87.8% (inactive); in the assay with SNB-75 CNS it was 98.7% (inactive); in the assay with SNB-19 CNS, 101% (inactive) and 92.1% (inactive); in the assay on U251 CNS, 99.8% (inactive) and 105% (inactive); in the assay on PC-3 prostate, 107% (inactive) and 85.4% (inactive). In addition, the growth in the assay with SK-MEL-5 melanoma was 104% (inactive) and 101% (inactive); in the assay on UACC-62 melanoma, 92.6% (inactive) and 102% (inactive); in the assay on LOX IMVI melanoma, 96.2% (inactive); in the assay with SK-MEL-28 melanoma, 106% (inactive) and 120% (inactive); with SK-MEL-2 melanoma, 126% (inactive) and 87.8% (inactive); in the assay on EKVX NSCLC, 101% (inactive) and 104% (inactive). Also, the growth was 93.2% (inactive) and 117% (inactive) in the assay on SN12C renal; 107% (inactive) and 64.8% (inactive) with UO-31 renal; 105% (inactive) and 102% (inactive) with TK-10 renal; 111% (inactive) and 98.1% (inactive) in the assay on ACHN renal; 99.7% (inactive) and 90.2% (inactive) in the assay with CAKI-1 renal; 88.6% (inactive) and 81.3% (inactive) with A498 renal. Moreover, the growth in the assay on CCRF-CEM leukemia was 104% (inactive); in the assay on MOLT-4 leukemia it was 102% (inactive) and 83.3% (inactive).

Turning to `Nc1ccccc1SC(CC(=O)c1ccccc1)c1cccc([N+](=O)[O-])c1` (stereo not given), the growth with HCT-15 colon was 66.3% (inactive) and 49.4% (inactive); in the assay with HT29 colon, 11.5% (inactive) and 30.2% (inactive); in the assay on SNB-75 CNS, 74.9% (inactive) and 78.1% (inactive); with SNB-19 CNS, 89.8% (inactive); in the assay on U251 CNS, 57.5% (inactive) and 61.1% (inactive); with PC-3 prostate, 75% (inactive) and 71.6% (inactive). The growth is 96.3% (inactive) in the assay on SK-MEL-5 melanoma; 85.5% (inactive) and 94% (inactive) in the assay on UACC-62 melanoma; 33.5% (inactive) and 10.9% (inactive) with LOX IMVI melanoma; 96% (inactive) and 102% (inactive) in the assay on SK-MEL-28 melanoma; 113% (inactive) and 81.9% (inactive) in the assay on SK-MEL-2 melanoma; 96.5% (inactive) with EKVX NSCLC. Further, the growth with SN12C renal is 87.7% (inactive) and 88.8% (inactive); with UO-31 renal it was 71.6% (inactive) and 61.5% (inactive); in the assay on TK-10 renal, 131% (inactive) and 113% (inactive); in the assay with ACHN renal it was 90.1% (inactive) and 90.7% (inactive); with CAKI-1 renal it was 70.9% (inactive) and 95.2% (inactive); with A498 renal it was 91.5% (inactive) and 104% (inactive). The growth was 53.3% (inactive) and 34.9% (inactive) in the assay with CCRF-CEM leukemia; 87.6% (inactive) and 55% (inactive) with MOLT-4 leukemia.

Take `CC(C)(C)C1CCC(=NO)CC1` (stereo not given): the growth is 106% (inactive) in the assay on HCT-15 colon; 95% (inactive) in the assay with HT29 colon; 85.6% (inactive) in the assay with SNB-75 CNS; 96% (inactive) in the assay on SNB-19 CNS; 99.9% (inactive) in the assay with U251 CNS; 86.7% (inactive) in the assay with PC-3 prostate. Further, the growth in the assay on SK-MEL-5 melanoma is 104% (inactive); in the assay with UACC-62 melanoma, 99.4% (inactive); in the assay on LOX IMVI melanoma, 99.8% (inactive); in the assay with SK-MEL-28 melanoma it was 110% (inactive); with SK-MEL-2 melanoma, 94.5% (inactive); in the assay on EKVX NSCLC, 102% (inactive). The growth was 103% (inactive) with SN12C renal; 71.7% (inactive) with UO-31 renal; 108% (inactive) in the assay with TK-10 renal; 105% (inactive) in the assay on ACHN renal; 97.2% (inactive) in the assay on CAKI-1 renal; 97.4% (inactive) in the assay with A498 renal. For the same compound, the figures for the growth in the assay on CCRF-CEM leukemia and in the assay with MOLT-4 leukemia were 99.8% (inactive) and 123% (inactive), respectively.
